# Results: PubChem BioAssay (NCI)
# The panel holds about 83,000 compounds, 20% with a hit somewhere; the sample as a whole holds those more often.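 Single-concentration screen, 48 h exposure, 96-well plates. Endpoint: percent growth. Below 10 = active.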 Calls of active or inactive are those of the source.
# Assays:
# Experiment in all cases: NCI-60 one-dose screen, 48 h (100 = growth as untreated, 0 = no growth, -100 = all killed)
# DU-145 prostate = conditions: 10 µM unless noted
# K-562 leukemia = conditions: 10 µM unless noted
# MALME-3M melanoma = conditions: 10 µM unless noted
# SF-295 CNS = conditions: 10 µM unless noted
# SK-MEL-5 melanoma = conditions: 10 µM unless noted
# LOX IMVI melanoma = conditions: 10 µM unless noted
# SK-MEL-2 melanoma = conditions: 10 µM unless noted
# ACHN renal = conditions: 10 µM unless noted
# HL-60(TB) leukemia = conditions: 10 µM unless noted
# CCRF-CEM leukemia = conditions: 10 µM unless noted
# MOLT-4 leukemia = conditions: 10 µM
# OVCAR-8 ovarian = conditions: 10 µM unless noted
# OVCAR-3 ovarian = conditions: 10 µM unless noted
# NCI/ADR-RES ovarian = conditions: 10 µM unless noted
# T-47D breast = conditions: 10 µM unless noted
# HCC-2998 colon = conditions: 10 µM unless noted
# RXF 393 renal = conditions: 10 µM unless noted
# UACC-257 melanoma = conditions: 10 µM unless noted
# SNB-19 CNS = conditions: 10 µM unless noted
# IGROV1 ovarian = conditions: 10 µM
SMILES,growth (DU-145 prostate),growth (K-562 leukemia),growth (MALME-3M melanoma),growth (SF-295 CNS),growth (SK-MEL-5 melanoma),growth (LOX IMVI melanoma),growth (SK-MEL-2 melanoma),growth (ACHN renal),growth (HL-60(TB) leukemia),growth (CCRF-CEM leukemia),growth (MOLT-4 leukemia),growth (OVCAR-8 ovarian),growth (OVCAR-3 ovarian),growth (NCI/ADR-RES ovarian),growth (T-47D breast),growth (HCC-2998 colon),growth (RXF 393 renal),growth (UACC-257 melanoma),growth (SNB-19 CNS),growth (IGROV1 ovarian)
O=C1NC(=O)C(O)(C2(O)C(=O)NC(=O)NC2=O)C(=O)N1,109% (inactive),87.9% (inactive),57.9% (inactive),133% (inactive),86.7% (inactive),91.9% (inactive),77.5% (inactive),104% (inactive),85.9% (inactive),70.1% (inactive),85.2% (inactive),109% (inactive),115% (inactive),92.7% (inactive),101% (inactive),-55.7% (active),,,,
CC(C)Nc1ccc(Nc2ccccc2)cc1,38.7% (inactive),24.6% (inactive),43% (inactive),12.5% (inactive),57.9% (inactive),14.5% (inactive),80.5% (inactive),30.5% (inactive),69.3% (inactive),38.3% (inactive),43.6% (inactive),28.1% (inactive),7.43% (active),74.8% (inactive),42.9% (inactive),49.6% (inactive),55.5% (inactive),47.5% (inactive),33.7% (inactive),27% (inactive)
CC(/C=N/N=C(N)N)=N\N=C(N)N,65.5% (inactive),56.1% (inactive),126% (inactive),85.5% (inactive),137% (inactive),67% (inactive),-5.97% (active),80.9% (inactive),77.6% (inactive),53% (inactive),98.6% (inactive),58.4% (inactive),57.7% (inactive),24.9% (inactive),40.8% (inactive),-62.9% (active),,,78.1% (inactive),
